FLuc modulator = qHTS profiling assay for firefly luciferase inhibitor/activator using purifed enzyme and Km concentrations of substrates (counterscreen for miR-21 project) | purified FLuc, Km substrates, luminescence inhibition | Potency, µM (top dose mostly 57.5 µM), hits mostly inhibitors | 6.9% of 360,000 active | AID 588342, 2011; note: nearly all actives have a fitted effect of over 55% in size
Target sequence (P08659 whole entry, looked up): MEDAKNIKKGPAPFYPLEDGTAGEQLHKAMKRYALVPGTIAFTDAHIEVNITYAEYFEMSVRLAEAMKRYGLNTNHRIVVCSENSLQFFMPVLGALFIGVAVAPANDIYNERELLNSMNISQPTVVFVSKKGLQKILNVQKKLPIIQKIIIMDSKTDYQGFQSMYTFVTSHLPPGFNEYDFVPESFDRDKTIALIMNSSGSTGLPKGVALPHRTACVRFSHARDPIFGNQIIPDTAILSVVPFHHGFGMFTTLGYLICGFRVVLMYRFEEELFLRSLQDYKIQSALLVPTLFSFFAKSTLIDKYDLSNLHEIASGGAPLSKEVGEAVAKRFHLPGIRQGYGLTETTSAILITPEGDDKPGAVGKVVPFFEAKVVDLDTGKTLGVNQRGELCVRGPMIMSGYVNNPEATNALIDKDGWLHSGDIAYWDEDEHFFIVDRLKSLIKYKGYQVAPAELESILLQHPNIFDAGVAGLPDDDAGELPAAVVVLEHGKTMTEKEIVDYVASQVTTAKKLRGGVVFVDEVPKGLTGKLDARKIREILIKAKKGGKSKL
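Biochemical qHTS of compounds, final roughly 60 µM downward over six points, against 10 nM purified firefly luciferase using Km concentrations of substrates (10 uM D-luciferin, 10 uM ATP) in Tris acetate pH 7.5 buffer; luminescence output.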
SMN2 splice enh = qHTS Assay for Enhancers of SMN2 Splice Variant Expression; HEK293 SMN2-luciferase splicing reporter, luminescence, 30-36 h; Potency, µM (highest dose often 46.1 µM), actives largely listed as activators; 2.8% of 210,000 active; note: nearly all actives have a fitted effect of over 55% in size
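HEK293 cells carry an SMN2 minigene-luciferase reporter in which exon 7 inclusion puts luciferase in frame. Cells were seeded at 2000 cells/well, attached for 10-12 hours, then exposed to compounds for 30-36 hours at 37C before ONE-Glo luminescence.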
NPC1 promoter act = qHTS Assay for NPC1 Promoter Activators; Huh7 NPC1 promoter luciferase reporter, 24 h; Potency, µM (series often up to 9.22 µM), usual class: activators; 2.4% of 320,000 active; note: nearly all actives have a fitted effect of over 60% in size
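In 1536-well qHTS, Huh7 cells harboring an NPC1 promoter–luciferase construct received compound for 24 h; activation was quantified by luminescence following luciferase reagent addition.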
ELG1 genotox = qHTS screen for small molecules that induce genotoxicity in human embryonic kidney (HEK293T) cells expressing luciferase-tagged ELG1. HEK293T ELG1-luciferase reporter, luminescence, 16 h. Potency, µM (doses to about 46 µM), most hits filed as activators. 1.3% of 330,000 active. AID 504466, 2011; note: nearly all actives have a fitted effect of over 60% in size
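Cells (2,000/well) expressing the ELG1-luciferase fusion are dosed by pin tool and kept 16 hr at 37 °C, 5% CO2. Signal comes from ONE-Glo luciferase reagent after 30 min at room temperature.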
Rab9 prom act = qHTS Assay for Rab9 Promoter Activators; Potency, µM (highest dose often 9.22 µM), most hits filed as activators; 2.8% of 320,000 active; Huh7 Rab9 promoter-luciferase reporter, luminescence, 24 h; note: nearly all actives have a fitted effect of over 60% in size
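Measured in stably transfected Huh7 cells bearing a Rab9 promoter–luciferase construct: 24 h compound treatment at 37 °C, followed by luminescence detection.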
Luc counter = Counterscreen for Luciferase (Kinase-Glo TM) Inhibition; 0.28% of 200,000 active; Kinase-Glo luciferase, ATP luminescence, 8 min; AID 1379, 2008; Potency, µM (highest dose often 38.3 µM), actives largely listed as inhibitors; Luciferin 4-monooxygenase (Photuris pensylvanica), Q27757; note: nearly all actives have a fitted effect of over 60% in size
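Recombinant Kinase-Glo luciferase, 10 uM ATP (linear range), luciferin; imidazole pH 7.2 / KCl / MgCl2 / Tween / BSA buffer; 8 min RT; luminescence.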
A number is an active result; . = inactive; ? = inconclusive; / = not tested or not shown; [ ] = dose if it differs, or a comment. Only some compounds are listed: those with a hit (about 7.4% of all), similar ones and a draw of the others. Calls come from the whole dose curve; as a rule, active = well fitted curve in the direction sought with a large enough effect; inconclusive = small, poorly fitted or top-dose-only effect, or another doubt; inactive = no such curve, though single readings can be large; an effect the other way counts as inactive or inconclusive.

SMILES	FLuc modulator	SMN2 splice enh	NPC1 promoter act	ELG1 genotox	Rab9 prom act	Luc counter
CCOc1ccc2oc(=O)cc(CN3CCN(C(=O)c4ccc(Cl)cc4)CC3)c2c1	.	.	/	/	/	/
Cc1cccc(OCc2nnc(-c3ccc(F)cc3)o2)c1	16.9µM	/	.	.	.	/
CC(=O)c1ccc(NC(=O)CN2C(=O)c3cccnc3Sc3ccccc32)cc1	.	/	/	/	/	/
CNC(=O)c1ccc(-c2cc3onc(-c4ccccc4)c3c(=O)n2C)cc1	/	/	/	.	/	/
COc1cccc(/C(C)=N/NC(=O)c2ccc(N(C)C)cc2)c1	19µM	?	?	?	3.5µM	.
O=C(NC(=S)Nc1ccccc1N1CCOCC1)c1sc2ccccc2c1Cl	.	.	.	.	.	.
Cc1cccc(C)c1NC(=O)C1=C(O)c2sccc2N(C)S1(=O)=O	?	.	.	.	.	.
O=C(Oc1cccc(Nc2ncnc3ccccc23)c1)c1ccccc1Cl	16.9µM	.	.	?	.	.
COC(=O)c1cc(C(=O)N2CCN(c3cccc(C)c3C)CC2)cc([N+](=O)[O-])c1	.	.	.	.	.	.
COc1ccc(C(=O)Nc2ccccc2C(=O)O)cc1Cl	5.4µM	.[1.84 µM]	?	?	3.5µM	.
CN(C)c1ccc(/C=C2\C(=O)Nc3ccccc32)cc1	/	3.2µM	1.5µM	/	3.7µM	.
O=C(Nc1ncccc1O)c1ccc2ccccc2c1	.	/	.	.	.	/
C[C@H](CC[C@@H]1OC1(C)C)C1CC[C@H]2[C@@H]3CC=C4C[C@@H](O)CC[C@]4(C)[C@H]3CC[C@]12C (stereo not given in full)	/	.	/	/	/	/
COc1ccccc1N1CCN(/N=C/c2cccc(OC)c2O)CC1	7.57µM	25.1µM	?	?	?	.
CCC(=O)O[C@H]1C(O[C@@H]2C(C)[C@H](O[C@H]3C[C@@](C)(OC)C(O)C(C)O3)C(C)C(=O)OC(CC)[C@@](C)(O)C(O)[C@H](C)C(=O)C(C)C[C@]2(C)O)OC(C)CC1N(C)C (stereo not given in full)	/	.	/	/	/	.
O=C(N/N=C/c1cccs1)c1ccccn1	11µM	25µM	3.5µM	?	2.5µM	?
Fc1ccc2nc(C3CCN(Cc4nc(CC5CC5)no4)CC3)[nH]c2c1	.	/	.	.	.	.
O=C(NC(=S)Nc1ccc(N2CCOCC2)c(Cl)c1)c1cccs1	19µM	.	?	.	?	.
COc1ccc(S(=O)(=O)N(Cc2nc(-c3ccc(C)cc3)no2)C2CCCCC2)cc1	.	.	/	/	/	/
Cc1cc(N/N=C/c2ccccc2O)nc(N2CCOCC2)n1	12µM	/	.	.	.	/
CCOc1ccc2nc(NC(=O)Cn3c(C)csc3=O)sc2c1	4.8µM	/	.	.	.	/
Cc1cc(Nc2ccc(C)c(C)c2)n2cnnc2n1	.	.	/	/	/	/
COc1ccc(NC(=O)c2c(C)nn(-c3ccccc3)c2Cl)cc1	?	/	.	.	.	/
CC(=C/c1ccco1)/C=N/NC(=O)c1ccncc1	17µM	/	.	.	.	/
Cc1ccc2nc(NC(=O)c3ccc(-c4nc5ccccc5s4)s3)sc2c1	13µM	.	.	16µM	.	.
SMILES	FLuc modulator	SMN2 splice enh	NPC1 promoter act	ELG1 genotox	Rab9 prom act	Luc counter
Cc1c(C)c2ccc(OCC(=O)N3CCC(C(=O)O)CC3)cc2oc1=O	19µM	/	.	.	.	/
Cc1cc(C)cc(NC(=O)C2CCN(c3cc(C)nc4c(-c5ccc(Cl)cc5)c(C)nn34)CC2)c1	.	.	/	/	/	/
COc1ccccc1NC(=O)Nc1ccc2c(c1)CCC2	3.01µM	/	2.51µM	13µM	2.51µM	/
Nc1ccccc1Nc1nc2ccccc2[nH]1	?	/	.	.	.	/
O=C(NCc1ccco1)c1ccccc1-c1nc(-c2ccccc2)no1	27µM	.	.	.	.	.
CCN(CC)c1ccc(/C=N/Nc2cccc(C)c2)c(O)c1	?	?	.	.	.	.
COc1ccc(NC(=O)c2cc(NC(=O)C3CCCCC3C(=O)O)ccc2N2CCOCC2)cc1 (stereo not given)	.	/	.	.	.	/
COc1ccc(C2Nc3ccccc3C(=O)N2c2ccc(C)cc2)cc1COc1ccccn1 (stereo not given)	?	11µM	3.2µM	?	3.2µM	.
CCOC(=O)N1CCN(c2nc(-c3ccc(OC)cc3)no2)CC1	17µM	.	?	.	.	.
COc1ccc(-c2nc(-c3ccccc3)c(Nc3c(C)cccc3C)o2)cc1	/	.	/	/	/	.
Nc1nc2c(c(=O)[nH]1)N=C(CNc1ccc(C(=O)NC(CCC(=O)O)C(=O)O)cc1)CN2 (stereo not given)	/	/	/	/	/	.
Cc1cccc(N2CCN(c3nc4ccc(C)cc4n4cnnc34)CC2C)c1 (stereo not given)	.	.	/	/	/	/
Cn1c(NCc2ccccc2F)nc2ccccc21	17µM	13µM	/	/	/	/
CCN(CC)CCN(C(=O)c1ccc(C(=O)c2ccccc2)cc1)c1nc2cc3c(cc2s1)OCO3	.	/	.	.	.	/
CC(C)OC(=O)c1cc2ccccc2oc1=O	.	.	.	.	.	.
CN(C)c1ccc(CNC(=O)CN2CCSc3ccc(S(=O)(=O)N(C)C)cc32)cc1	.	/	/	/	/	/
Cc1nc(C)c(-c2csc(Nc3ncccc3C)n2)s1	6.7µM	/	2.5µM	?	1.3µM	/
Cc1ccc(/C=C(\C#N)C(=O)Nc2cccc(C)n2)cc1	2.4µM	/	.	.	.	/
CCCCNc1c(-c2cccc(-c3cc(C(C)=O)cs3)c2)nc2ccc(C)cn12	10.7µM	/	.	.	.	/
CCOc1ccc(C(=O)Nc2cccc(-c3nc4ccccc4[nH]3)c2C)cc1[N+](=O)[O-]	9.5µM	.	.	.	.	.
COc1ccc(OC)c(NC(=O)COC(=O)c2cc3c(s2)CCC3)c1	.	.	.	.	.	.
CCOc1ccc(-c2cc(C(=O)Nc3ccc4c(c3)OCCO4)c3ccccc3n2)cc1	2.4µM	?	.	.	?	?
COc1ccc(N2CC(NC(=O)c3ccc(OC(C)C)cc3)CC2=O)cc1 (stereo not given)	.	/	/	/	/	/
O=C(Nc1nc(-c2ccccc2)cs1)NC1CCCCC1	?	.	.	23.1µM	.	.
CCc1ccccc1NC(=O)N(C)CCc1c(C)nn(C)c1C	.	.	/	/	/	/
O=C(O)c1ccccc1NC(=S)NC(=O)c1sc2ccccc2c1Cl	24µM	.	.	.	.	.
Cc1ccc(C(=O)N/C(=C/c2ccco2)C(=O)OCN2C(=O)c3ccccc3C2=O)cc1	10.7µM	.[1.84 µM]	.	.	.	.
CCOc1cc(C(=O)O/N=C(\N)c2ccccn2)cc(OCC)c1OCC	?	/	.	.	.	/
Nc1ccccc1SC1CC(=O)N(c2ccc3c(c2)OCCO3)C1=O (stereo not given)	?	/	?	.	2.24µM	/
